Nrf2 block: Nrf2 pathway inhibition | 360,000 compounds, 2.1% hits | A549 ARE-Fluc reporter, luciferase luminescence, 18-24 h | AID 504444 | Potency, µM (top dose mostly 46 µM), actives largely listed as inhibitors; note: nearly all actives have a fitted effect of over 60% in size
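Concentration-response testing used A549 ARE_Fluc cells at 5000 cells/well. Following an 18-24 h compound incubation, viability was read by fluorescence (Ex 405/Em 525) and luciferase output by luminescence.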
KB-3-1 tox: kills parental KB-3-1 adenocarcinoma cells. KB-3-1 viability, CellTiter-Glo ATP luminescence, 72 h. Potency, µM (titrated, usually from 46.1 µM), actives largely listed as cytotoxic. 400,000 compounds, 1.4% hits; note: nearly all actives have a fitted effect of over 60% in size
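Cytotoxicity measured as CellTiter-Glo luminescence after 72 h at 37 C. Compound titrations were pinned onto drug-naive KB-3-1 parental adenocarcinoma cells grown in DMEM with 10% FBS, and normalized data fitted to concentration-response curves.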
A549 viability: kills or reduces viability of A549 cells in Nrf2 counter-screen; A549 ARE-Fluc cells, CellTiter-Fluor viability, 18-24 h; Potency, µM (highest dose often 46 µM), usual class: inhibitors; 390,000 compounds, 0.16% hits
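A549 ARE-Fluc cells in 5% FBS OPTI-MEM, 5000 cells/well, rested 2 h then exposed to compounds in concentration-response for 18-24 h at 37 °C. Viability by CellTiter-Fluor fluorescence (Ex 405/Em 525) after 30 min; luciferase luminescence (BugLite, 15 min, RT) read afterwards.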
PI4K2A inh: inhibitors of human PI4K2A | Q9BTU6 | purified PI4K2A, ADP-Glo luminescence, 1 h; stronger effect = lower value | activity change, negative = inhibition, % at 76.9 µM | 420,000 compounds, 0.13% hits | AID 1346378; in the data active = activity change below about -50%; inconclusive = mostly about -30% to -49%
Target sequence (Q9BTU6 whole entry, looked up): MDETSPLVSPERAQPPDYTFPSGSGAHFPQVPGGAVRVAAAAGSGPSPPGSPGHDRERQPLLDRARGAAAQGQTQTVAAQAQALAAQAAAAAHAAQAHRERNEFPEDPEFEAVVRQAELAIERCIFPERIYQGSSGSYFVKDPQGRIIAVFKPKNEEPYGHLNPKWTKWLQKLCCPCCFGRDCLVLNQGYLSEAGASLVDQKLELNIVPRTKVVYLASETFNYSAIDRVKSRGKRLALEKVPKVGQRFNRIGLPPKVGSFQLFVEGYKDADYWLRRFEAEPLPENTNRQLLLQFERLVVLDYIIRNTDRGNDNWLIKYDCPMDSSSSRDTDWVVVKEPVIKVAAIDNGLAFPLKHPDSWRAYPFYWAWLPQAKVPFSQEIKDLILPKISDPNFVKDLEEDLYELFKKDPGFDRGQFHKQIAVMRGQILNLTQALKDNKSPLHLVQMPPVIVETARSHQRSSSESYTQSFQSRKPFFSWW
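In this quantitative HTS, ADP production by PI4K2A was quantified luminescently after 1 h at ambient temperature; 100 microM adenosine served as plate-quality control.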
Giardia kill: Giardia lamblia killing | 340,000 compounds, 0.15% hits | Giardia lamblia trophozoite viability | AID 540267 | activity change, % at 7.66 µM, hits read low; in the data active = activity change below about -80%; inconclusive = between about -30% and that limit;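 note: parasites exposed to compound for two days anaerobically before the ATP read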
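Trophozoites 100 cells/well + cpd; 48 hrs, 37 deg C, anaerobic. ATPLite 1-Step added, 15-30 min RT, luminescence read (ATP-based viability).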
KB-V1 MDR tox: KB-V1 MDR subline cytotoxicity | KB-V1 MDR cells viability, CellTiter-Glo, 72 h | 400,000 compounds, 3.4% hits | Potency, µM (titrated, usually from 46.1 µM), actives largely listed as cytotoxic; note: nearly all actives have a fitted effect of over 60% in size
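Cytotoxicity via CellTiter-Glo luminescence after 72 h compound exposure at 37 degrees C. Cells: drug-selected KB-V1 line, DMEM phenol-red free plus 10% FBS. Compounds tested at multiple concentrations; normalized data fitted to concentration-effect curves.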
Large screens that a line does not name were inactive. Rows were chosen to be rich in hits. Some 5.7% of all compounds tested hit in one or more screens of this group. Unless noted, calls come from the whole dose curve; as a rule, active = well fitted curve in the direction sought with a large enough effect; inconclusive = small, poorly fitted or top-dose-only effect, or another doubt; inactive = no such curve, though single readings can be large; an effect the other way counts as inactive or inconclusive.

COC(CNC(=O)[C@H](Cc1c[nH]c2ccccc12)NC1(C(=O)NC(c2ccccc2)c2ccccc2)CCCCC1)OC	none (no result: Nrf2 block, KB-3-1 tox, A549 viability, Giardia kill, KB-V1 MDR tox)
COc1ccc(CCNC(=O)Cn2cc(S(=O)(=O)Cc3cccc(Cl)c3)c3ccccc32)cc1OC	Nrf2 block 21µM, A549 viability inconclusive (no result: Giardia kill)
Nc1ncnc2c1ncn2C1CCC(CO)C(O)C1 (stereo not drawn)	PI4K2A inh -54
Cc1ccc(NC(=O)c2cnc(N3CCN(c4ccccn4)CC3)c3ccccc23)c(Br)c1	Nrf2 block 15µM, KB-3-1 tox inconclusive, KB-V1 MDR tox inconclusive
CCOc1ccc(-n2c(SCC(=O)c3ccc4ccccc4c3)nnc2-c2ccco2)cc1	none (no result: Nrf2 block, KB-3-1 tox, A549 viability, Giardia kill, KB-V1 MDR tox)
Cn1nc(C(=O)NCc2ccccn2)c2ccccc2c1=O	Nrf2 block 5.8µM
Cn1c(=O)c2c(nc(NCc3ccc4c(c3)OCO4)n2Cc2ccccc2)n(C)c1=O	KB-3-1 tox 23µM, A549 viability inconclusive (no result: Nrf2 block)
Oc1c(N=NC(=S)Nc2ccccc2F)c2ccccc2n1Cc1cccc(Cl)c1	Nrf2 block inconclusive, KB-3-1 tox 6.5µM, A549 viability inconclusive
Cc1cccc(NC(=S)N/N=C/c2cccc(O)c2)c1C	KB-3-1 tox 3.3µM, KB-V1 MDR tox 6.5µM
CN1CCN(c2oc(-c3ccc(OCc4ccc(Cl)cc4)cc3)nc2C#N)CC1	Nrf2 block inconclusive (no result: PI4K2A inh)
Cc1ccc(-n2c(SC/C=C/c3ccccc3)nnc2-c2ccco2)cc1	none (no result: Nrf2 block, KB-3-1 tox, A549 viability, Giardia kill, KB-V1 MDR tox)
COc1ccc(N2C(c3cc(OC)cc(OC)c3)=Cc3ccccc3C2CC(C)=O)cc1 (stereo not drawn)	KB-3-1 tox 23µM (no result: Nrf2 block, A549 viability, Giardia kill)
COc1ccc(NC(=O)c2sc3nc(C)nc(N4CCN(c5ccccn5)CC4)c3c2C)cc1Cl	Nrf2 block inconclusive
O=C(Nc1ccc(N2CCN(C(=O)c3ccc(Cl)cc3)CC2)cc1)c1ccc([N+](=O)[O-])o1	Nrf2 block 21µM, A549 viability inconclusive, Giardia kill -87
Cc1cncn1CCc1nc2c3ccccc3nc(SCC(=O)Nc3cccc(Cl)c3)n2n1	KB-3-1 tox inconclusive, A549 viability 16µM, KB-V1 MDR tox inconclusive
CN(c1cccc(NC(=O)CN(c2ccc(F)cc2)S(C)(=O)=O)c1)S(C)(=O)=O	none
O=C1CCCC2=C1C1(CCCOC1)N=C(Nc1nc3ccccc3o1)N2 (stereo not drawn)	Nrf2 block inconclusive, KB-V1 MDR tox inconclusive (no result: PI4K2A inh, Giardia kill)
NNc1nc(-c2ccccc2Cl)nc2sc3c(c12)CCCC3	KB-3-1 tox inconclusive, KB-V1 MDR tox 4.61µM
Clc1ccc(Cn2c3c(c4ccccc42)CCc2cc4ccccc4nc2-3)cc1	Nrf2 block inconclusive, A549 viability inconclusive (no result: PI4K2A inh)
C[C@]12c3[nH]c4ccccc4c3CCN1C(=O)C(CC(=O)NCC13CC4CC(CC(C4)C1)C3)C[C@@H]2C(=O)N1CCOCC1 (stereo partly drawn)	none
Cc1ccccc1NC(=O)Cn1c(=O)n(Cc2ccco2)c(=O)c2cccnc21	none (no result: Giardia kill)
CCNC(=O)c1cccc(NC(=O)c2cc(C3CC3)nc3c2cnn3C(C)C)c1	Nrf2 block 18µM, KB-3-1 tox inconclusive
CCOC(=O)C1CCCN(C(=O)c2ccc3c(c2)N(C)C(=O)/C(=C/c2ccccc2Cl)S3)C1 (stereo not drawn)	Nrf2 block 23µM, KB-3-1 tox inconclusive, KB-V1 MDR tox inconclusive
COCCCNC(=O)c1c(C)nn(-c2ccc(F)cc2)c1-n1cccc1	KB-V1 MDR tox inconclusive (no result: Giardia kill)
COc1cc(-c2nnc(SCC(=O)N3C(C)CCCC3C)o2)cc(OC)c1OC (stereo not drawn)	none (no result: Nrf2 block, KB-3-1 tox, A549 viability, Giardia kill, KB-V1 MDR tox)
O=[N+]([O-])c1ccc(C2CCCC/C2=N\OCc2cccc(F)c2)c([N+](=O)[O-])c1 (stereo not drawn)	KB-V1 MDR tox 10µM
O[C@H](COc1ccc(OC(F)(F)F)cc1)CN1CCC(C(O)(c2ccccc2)c2ccccc2)CC1	none (no result: Nrf2 block, KB-3-1 tox, A549 viability, Giardia kill, KB-V1 MDR tox)
COc1ccc(NC(=O)N(C2CCCCC2)C2CCN(C(C)C)CC2)c(OC)c1	KB-V1 MDR tox 14.6µM
COc1ccc(S(=O)(=O)/N=C2\C=C(Nc3ccc(O)cc3)C(=O)c3ccccc32)cc1	Nrf2 block inconclusive, KB-3-1 tox 5.17µM, A549 viability inconclusive, PI4K2A inh inconclusive, KB-V1 MDR tox 16.4µM
CCCCCc1ccc(OCCCC[n+]2ccccc2)c(CCCCC)c1	Nrf2 block 18µM, KB-3-1 tox inconclusive, A549 viability inconclusive, KB-V1 MDR tox inconclusive
